ALOX12 inh – Primary qHTS assay for inhibitors of human arachidonate 12S-lipoxygenase (ALOX12): Round 2 | Potency, µM (highest dose often 108 µM), most hits filed as inhibitors | purified 12hLO, xylenol orange hydroperoxide absorbance | Polyunsaturated fatty acid lipoxygenase ALOX12 (Homo sapiens), P18054 | hit rate 1.1% among 580,000
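Hydroperoxide product was detected by ferrous iron/xylenol orange as the 573 to 405 nm absorbance ratio. Arachidonic acid at 40 uM (final) was turned over for 30 min at room temperature by 150 nM human 12hLO, pH 7.0 Hepes buffer, after 15 min compound preincubation.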
Sfp inh – qHTS Assay for Inhibitors of Bacillus subtilis Sfp phosphopantetheinyl transferase (PPTase); 4'-phosphopantetheinyl transferase ffp (Bacillus subtilis), Q9F4F7; Biochemical Sfp PPTase activity, qHTS; Potency, µM, actives largely listed as inhibitors; hit rate 3.5% among 310,000; AID 1490, 2009;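 note: the enzyme is Sfp with the accession as filed and its product quenches rhodamine fluorescence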
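Fluorescence-quenching assay with 15 nM Sfp, 5 uM rhodamine-CoA and 12.5 uM BHQ-2-labelled ybbR peptide in pH 7.6 Hepes/MgCl2 buffer. Enzyme was pre-incubated with compound for 15 min at room temperature. Rate was taken from the 30-min fluorescence change (525/598 nm).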
PLK1 PBD block – qHTS for Inhibitors of PLK1-PDB (polo-like kinase 1 - polo-box domain): Primary Screen; Serine/threonine-protein kinase PLK1 (Homo sapiens), P53350; Plk1 PBD binding of FITC phosphopeptide, fluorescence polarization; Potency, µM, usual class: inhibitors; hit rate 2.8% among 360,000; note: series mostly up to about 57 µM; nearly all actives have a fitted effect of over 65% in size
VDR inhibitor – Inhibitors of the vitamin D receptor (VDR): qHTS; Vitamin D3 receptor (Homo sapiens), P11473; VDR-SRC2-3 peptide fluorescence polarization, 2 h; Potency, µM, hits mostly inhibitors; hit rate 0.93% among 400,000; AID 504847, 2011
Target sequence (P11473 whole entry, looked up): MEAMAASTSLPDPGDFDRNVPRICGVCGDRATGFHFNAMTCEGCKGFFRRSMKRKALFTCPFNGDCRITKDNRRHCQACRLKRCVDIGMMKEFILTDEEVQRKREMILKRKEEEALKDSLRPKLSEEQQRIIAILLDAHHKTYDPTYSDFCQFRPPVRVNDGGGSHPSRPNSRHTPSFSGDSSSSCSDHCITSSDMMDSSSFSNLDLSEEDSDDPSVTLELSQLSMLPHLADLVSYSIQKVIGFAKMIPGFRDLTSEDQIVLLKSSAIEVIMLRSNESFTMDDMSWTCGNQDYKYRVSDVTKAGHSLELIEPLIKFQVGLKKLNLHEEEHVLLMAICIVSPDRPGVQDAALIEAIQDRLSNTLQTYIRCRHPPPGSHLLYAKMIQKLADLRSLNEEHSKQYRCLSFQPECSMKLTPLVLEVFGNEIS
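Compounds are added to VDR with labelled SRC2-3 coactivator peptide and held 2 h at room temperature. Inhibition of the VDR–peptide interaction is then read as a change in fluorescence polarization.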
Large screens that a line does not name were inactive; ! = a repeat was not active. The list is not random: actives were taken first. Their share in the collection is about 4.2%. Calls come from the whole dose curve; as a rule, active = well fitted curve in the direction sought with a large enough effect; inconclusive = small, poorly fitted or top-dose-only effect, or another doubt; inactive = no such curve, though single readings can be large; an effect the other way counts as inactive or inconclusive.

Cc1c(O)nc(SC2CC(=O)N(c3ccccc3)C2=O)[nH]c1=O (stereo not given)	ALOX12 inh inconclusive, Sfp inh 79µM
c1ccc(N2CCN(c3nc4cc5c(cc4s3)OCO5)CC2)cc1	Sfp inh 45µM, PLK1 PBD block 27µM, VDR inhibitor inconclusive
CCOC(=O)c1c(/N=C/N(C)C)sc(/C=N/Nc2ccccc2)c1-c1ccccc1Cl	ALOX12 inh inconclusive
N#CC(C#N)=C1C=C2C=C(N3CCOCC3)CCC2CC1 (stereo not given)	ALOX12 inh inconclusive, VDR inhibitor 70.8µM
O=C(NCCc1csc(-c2cccnc2)n1)c1ccc(Br)o1	Sfp inh 20µM
CC(C)C[C@@H]1Cc2[nH]c(=S)[nH]c(=O)c2[C@H](CCc2ccccc2)O1	none (no result: Sfp inh, VDR inhibitor)
Cc1ccc2nc(-c3ccccc3N)[nH]c2c1	PLK1 PBD block 29.9µM, VDR inhibitor inconclusive
COc1ccccc1CNC(=O)C(CC(C)C)NC(=O)C1CCC(C)CC1 (stereo not given)	none
CC1CCCN(CCC(=O)c2ccc(Br)cc2)C1 (stereo not given)	ALOX12 inh inconclusive, PLK1 PBD block 3.4µM, VDR inhibitor 79µM
Clc1ccc(-c2nn3c(-c4ccncc4)nnc3s2)c(Cl)c1	none (no result: ALOX12 inh, PLK1 PBD block, VDR inhibitor)
c1ccc(COCC2CCNCC2)cc1	none
NC(N)=NC(=O)Cc1c(Cl)cccc1Cl	Sfp inh 89µM!
Cc1ccc(Nc2nc(-c3ccc(F)cc3)cs2)cc1	none (no result: Sfp inh, PLK1 PBD block, VDR inhibitor)
COc1ccccc1NC(=O)c1c(C)nc2ccccc2c1C(=O)O	ALOX12 inh 14µM
Cn1nnnc1Sc1ncnc2scc(-c3ccc(Cl)cc3)c12	VDR inhibitor inconclusive (no result: Sfp inh, PLK1 PBD block)
C[C@H]1C[C@@H]2[C@H]3CCC4=CC(=O)C=C[C@@]4(C)[C@@]3(Cl)[C@@H](O)C[C@]2(C)[C@]1(OC(=O)c1ccco1)C(=O)CCl	Sfp inh 35µM (no result: ALOX12 inh, PLK1 PBD block)
O=C(NCCc1ccc(Cl)cc1)c1cc(-c2ccccn2)nc2ccccc12	PLK1 PBD block 19µM
Cn1c(SCC(=O)c2ccc3c(c2)OCCO3)nnc1C(F)(F)F	none
Cc1cnc(CNc2nc(-c3ccc(N(C)C)cc3)nc3ccccc23)cn1	none (no result: PLK1 PBD block)
CCNc1nc(NC(C)C)nc(Oc2ccc(OCCOc3ccccc3)nn2)n1	none
COc1ccccc1C(=O)NNC(=S)NC(=O)c1cc(OC)c(OC)c(OC)c1	ALOX12 inh 39.8µM
C=CCOc1ccccc1C1C2=C(CC(C)(C)CC2=O)Nc2c1c(=O)n(C)c(=O)n2C (stereo not given)	none
O=C(NCc1ccc(Cl)cc1)c1csc(-c2cccnc2)n1	PLK1 PBD block 30µM
N#C/C(=C\c1ccc(N2CCOCC2)o1)c1nc2ccccc2[nH]1	Sfp inh 32µM
COc1ccc(NC(=O)c2ccccc2NS(=O)(=O)c2ccc(C)cc2)c([N+](=O)[O-])c1	none
O=C(N/N=C/c1cc([N+](=O)[O-])ccc1Cl)c1cnccn1	ALOX12 inh inconclusive
COc1ccc(C(=O)[C@H]2[C@H]3C(=O)N(c4ccccc4)C(=O)[C@H]3C3C=CC=NN32)cc1 (stereo not given in full)	ALOX12 inh inconclusive, Sfp inh inconclusive
CCc1noc(-c2cn(C3CCCN(C(=O)COc4cccc(C)c4)C3)nn2)n1 (stereo not given)	none (no result: Sfp inh, PLK1 PBD block, VDR inhibitor)
O=C(CCN1C(=O)/C(=C/c2ccccc2Cl)SC1=S)NNC(=O)c1ccccc1O	Sfp inh 50µM
Cc1cc(C)c(S(=O)(=O)NCC(=O)O)c(C)c1	none (no result: Sfp inh, PLK1 PBD block, VDR inhibitor)
Cc1ccc(-c2csc3nc[nH]c(=S)c23)cc1	ALOX12 inh 35µM
CCCCOc1ccc(C(=O)N(Cc2ccc(N(C)C)cc2)Cc2ccco2)cc1	none (no result: Sfp inh, PLK1 PBD block)
CC(C)CNC(=O)c1cccc(NC(=O)C(C)Oc2ccccc2)c1 (stereo not given)	PLK1 PBD block 27µM
S=C(NCc1ccccc1)Nc1cccc2cnccc12	Sfp inh 56.2µM, PLK1 PBD block inconclusive
